In all, about 13,000 compounds went through this assay and about 3,200 (25%) showed an effect of 50% or more. The list shows a part of the results.
tested on: P. falciparum stage V gametocytes; parameters: BacTiter-Glo ATP luminescence viability of purified stage V gametocytes in 384-well plates, per cent inhibition versus DMSO; conditions: 48 h, 5 µM; inhibitor

Structure (SMILES) | % Inhibition [%]
COc1ccc(CN2CCC(CNCc3cccc(-c4ccccc4)c3)CC2)cc1 [TCMDC-141349] | 97.96
N#Cc1c(Cl)cccc1Oc1ccc(S(=O)(=O)N2CCC(CN3CCC(c4c[nH]c5ccccc45)CC3)CC2)cc1 [TCMDC-140172] | 15.16
CCC[C@@H]([C@@H](CC1CCCCC1)C(=O)N[C@H](C(=O)Nc1nccs1)[C@@H](C)OCc1ccccc1)N(O)C=O [TCMDC-138051] | -19.92
O=C(NC1CC1)c1ccc(N2CCCC(COc3ccc4c(c3)CCCC4)C2)nc1 (stereo not shown) [TCMDC-134263] | 18.7
COc1ccc(C(=O)c2ccc3[nH]cc(C4=CCN(C)CC4)c3c2)cc1 [TCMDC-137276] | -3.804
S=C(NCCCCCN1CCC(c2c[nH]c3ccccc23)CC1)Nc1ccc(Cl)c(Cl)c1 [TCMDC-139170] | -11.79
CC(C)N1CCN(CCCNc2c3ccccc3nc3ccccc23)CC1 [TCMDC-137547] | 96.57
O=C(Cc1cccc(O)c1)NCC(Cc1ccc(O)cc1)c1ccccc1 (stereo not shown) [TCMDC-138482] | 7.528
CCOC(=O)CNC(=O)c1cc(=O)c2ccccc2o1 [TCMDC-131778] | 11.83
CS(=O)(=O)c1ccc2nc(-c3cc(-c4ccc(OCCN5CCOCC5)cc4)cnc3N)[nH]c2c1 [TCMDC-133720] | 8.028
CCC[C@@H]([C@@H](CC1CCCCC1)C(=O)NC(C(=O)Nc1nccs1)C(CC)c1ccccc1)N(O)C=O (stereo partly drawn) [TCMDC-137999] | -15.87
CC(=O)Nc1ncc(C(=O)Nc2cccc(-c3ccc(-c4nc5ccc(F)cc5[nH]4)cc3)c2)s1 [TCMDC-136916] | -12.2
COc1ccc(CNC(=O)NC2CCN(c3ccnc(Nc4cc(OC)c(OC)c(OC)c4)n3)C2)cc1 (stereo not drawn) [TCMDC-133619] | -40.46
CCC(CCON1C(N)=NC(N)=NC1(C)C)c1ccc(Cl)cc1 (stereo not shown) [TCMDC-131710] | 30.1
Cc1nc2nc(N)nc(N)c2c(C)c1Cc1cccc(C#N)c1 [TCMDC-137646] | -13.13
c1ccc(-c2cc(NCc3cccc4ccccc34)c3[nH]ncc3n2)cc1 [TCMDC-139455] | 76.18
O=C(O)C(F)(F)F.O=C(O)CCc1ccc(-c2c[nH]c3ncc(-c4ccc5ncccc5c4)cc23)cc1 [TCMDC-136336] | 14.57
COCc1nc(N)nc(N)c1-c1ccc(Cl)c(Cl)c1 [TCMDC-137373] | -9.797
Cc1ccc2[nH]c3c(NCCCN(C)C)ncnc3c2c1 [TCMDC-124580] | 4.888
CN(C)Cc1c(O)ccc2[nH]c(-c3ccc(F)cc3F)nc12 [TCMDC-136534] | 71.11
CCCN1CCCN(Cc2cccc(NC(=O)c3ccc(-c4ccccc4)cc3)c2)CC1 [TCMDC-141843] | -30.15
CN(C)c1ccc(CN2CCC(CNC(=O)c3cc(-c4ccccc4F)cs3)C2)cc1.O=C(O)C(F)(F)F (stereo not drawn) [TCMDC-134453] | 72.61

Structure (SMILES) | % Inhibition [%]
CCc1ccc(CN2CCC(CN(c3ccc(N4CCOCC4)c(F)c3)S(=O)(=O)c3ccc(C(C)(C)CC)cc3)CC2)cc1 [TCMDC-135290] | -12.43
CC(C)CCNC(=O)C1Cc2c([nH]c3cc(Br)ccc23)C2(CCN(CCc3ccccc3)CC2)N1 (stereo not shown) [TCMDC-141259] | -3.364
N=C(NCC1CC1c1ccccc1)c1cccc(C(=N)NCC2CC2c2ccccc2)n1 (stereo not shown) [TCMDC-137456] | 113.7
COc1ccc2nc(-c3cc(-c4ccc(NC(=O)CN5CCOCC5)cc4)cnc3N)[nH]c2c1 [TCMDC-135373] | 7.84
O=C(Nc1cccc(OC2CCN(Cc3ccccc3)CC2)c1)c1ccc(Cl)c(Cl)c1 [TCMDC-139542] | 5.419
O=C(NCC1CN(Cc2ccc(N3CCCC3)o2)CCCO1)c1ccc2c(c1)OCO2 (stereo not drawn) [TCMDC-134852] | -25.48
Oc1cc2c(cc1CN1CCN(Cc3cccs3)CC1)CCC2 [TCMDC-125012] | 1.025
CC(C)CCN1CCCN(Cc2ccc(C(=O)Nc3ccc(Cl)cc3)cc2)CC1 [TCMDC-136413] | 0.3374
Cc1nnc(-c2ccc3ccccc3c2)c2cn(-c3cccc([N+](=O)[O-])c3)nc12 [TCMDC-138592] | 4.043
O=C(Nc1ccc(-c2nc3ccccc3[nH]2)cc1)c1ccc(Cl)c([N+](=O)[O-])c1 [TCMDC-125730] | 2.294
NC(N)=NN=Cc1c2ccc(Cl)cc2c(Cl)c2ccc(Cl)cc12 [TCMDC-137884] | 111.2
COc1ccc(NC(=O)c2ccc(-c3cc(NC(=O)c4ccnc(N5CCCC5)c4)ccc3C)s2)cc1N1CCN(C)CC1 [TCMDC-136373] | 32.31
O=C(Cn1c(SCc2cccc(F)c2F)cc(=O)c2ccccc21)N(CCN1CCCCC1)Cc1ccc(-c2ccc(C(F)(F)F)cc2)cc1 [TCMDC-141466] | 112.5
CC(C)CNCc1ccc(-c2cccc(CN(C(=O)Nc3ccccc3)C3CCN(Cc4ccccc4)CC3)c2)cc1 [TCMDC-140585] | 74.29
NC1=NC(CCc2ccccc2)N(c2ccc(Cl)cc2)C(N)=N1 (stereo not shown) [TCMDC-131290] | 6.603
COc1cccc(-c2ccc3c(-c4cccc(S(C)(=O)=O)c4)cnc(N)c3c2)c1 [TCMDC-134495] | 30.55
Cc1cccc(C)c1C1CCN(C2CCC(NC(=O)/C=C/c3ccccc3)CC2)CC1 (stereo not drawn) [TCMDC-132879] | -22.62
OCC(CO)(CO)NCc1ccc2c3c(cccc13)-c1ccccc1-2 [TCMDC-137877] | -8.777
CCS(=O)(=O)c1ccc(OC)c(Nc2nccc(-c3c(-c4cccc(NC(=O)c5c(F)cccc5F)c4)nn4ncccc34)n2)c1 [TCMDC-135682] | 81.78
Cc1cnc(N2CCN(CC3CCN(C)CC3)CC2)nc1Oc1ccc(-n2ccnc2)cc1 [TCMDC-132782] | 41.72
c1cc(C2=N[C@H]3CCCC[C@@H]3N2)ccc1OCCCOc1ccc(C2=N[C@@H]3CCCC[C@H]3N2)cc1 [TCMDC-137803] | 109.5
CCC(CC)CN1C(=O)C(C)(c2ccccc2)N=C1N (stereo not drawn) [TCMDC-137051] | 1.821

Structure (SMILES) | % Inhibition [%]
COc1ccc(-c2onc(C(F)(F)F)c2-c2ccc(Br)cc2)c(O)c1 [TCMDC-125235] | 3.062
O=C(N[C@@H](Cc1ccccc1)[C@H](O)CNC1CCOCC1)c1cc(C2CCCC2)cc(N2CCCCS2(=O)=O)c1 [TCMDC-134938] | 31.68
COc1cc2c(C3CCN(CC4CCN(C(=O)/C=C/c5ccc(Cl)c(Cl)c5)CC4)CC3)c[nH]c2cn1 [TCMDC-140246] | -34.41
CO/C(=C\C=C\c1cc2cc(Cl)c(Cl)cc2[nH]1)C(=O)NCCCN1CCN(c2cccc(CCO)c2)CC1 [TCMDC-139549] | -37.75
NC(N)=NC(=O)Nc1ccc(Cl)c([N+](=O)[O-])c1 [TCMDC-137567] | -21.87
O=C(NCc1ccc(C(=O)N2CCC(N3CCCCC3)CC2)cc1)c1cc(-c2cccc(C(F)(F)F)c2)ccc1O [TCMDC-139090] | -1.594
CCCCCCN1CCN(Cc2cccc(NC(=O)c3cc4ccccc4s3)c2)CC1 [TCMDC-134621] | -21.73
O=C(Nc1cc(Cl)ccc1O)c1ccc(Oc2ccc(C(=O)Nc3cc(Cl)ccc3O)cc2)cc1 [TCMDC-124084] | -31.23
CCOc1ccc2nc(C)cc(NN=Cc3cccc(C)n3)c2c1 [TCMDC-142050] | 48.92
Cc1cc(NCCC(=O)Nc2ccccc2)nc(NCCc2cccnc2)n1 [TCMDC-134880] | 47.41
COC(=O)c1cccc(CNCc2ccc(-c3cccc(-c4nc5cccc(C)c5[nH]4)c3)cc2)c1.O=C(O)C(F)(F)F [TCMDC-132948] | 73.37
CC(C)c1cc(C(=O)N[C@@H](Cc2ccccc2)[C@H](O)CNC2CCCCC2)cc(N2CCCC2=O)c1 [TCMDC-138861] | 41.96
COC(=O)c1ccc(CC(C)NCC(O)c2cccc3ccccc23)cc1 (stereo not drawn) [TCMDC-131432] | 16.03
CN(C)CCn1c(=N)n(CC(O)c2ccc(Cl)c(Cl)c2)c2ccccc21 (stereo not drawn) [TCMDC-125810] | 59.92
COc1ccc2ncc(F)c(CCN3CCC(NCc4cc(F)c5c(c4)OCCO5)CC3)c2n1 [TCMDC-135849] | 84.79
C=C(C)COc1ccc(-c2n[nH]c(C(F)(F)F)c2-c2ccccc2OC)c(O)c1 [TCMDC-124477] | 8.317
Cc1ccc2nc3c(cc(C(=O)NCCc4ccccc4)c(=N)n3CCCOC(C)C)c(=O)n2c1 [TCMDC-125408] | -18.91
N#Cc1ccc(CN2CCCN(c3ccc(NC(=O)c4ccc(F)cc4)cc3)CC2)cc1 [TCMDC-134984] | -24.83
N#Cc1ccc(CN2CCC(NC(=O)c3ccc(-c4nnc(-c5cccc6ccccc56)o4)cc3)CC2)cc1 [TCMDC-136131] | 6.646
N=c1n(CCN2CCCCC2)c2ccccc2n1CC(=O)c1cccc([N+](=O)[O-])c1 [TCMDC-123516] | -26.88

Source: publication PMC4552634, “A New Set of Chemical Starting Points with Plasmodium falciparum Transmission-Blocking Potential for Antimalarial Drug Discovery” (PLoS ONE, 2015)
